Values without a mark were called inactive.
System: MV4-11
Test: CellTox Green cytotoxicity fluorescence relative to DMSO vehicle (fold of vehicle RFU); higher = more cell death (loss of membrane integrity), active = 2 or more
Protocol: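 Paediatric AML cell lines (MV4-11, CMK, Kasumi-1; 4x10^4 cells/well, 96-well) treated with single compounds from the Selleckchem apoptosis library at 0.01, 0.1 and 1 µM. Cytotoxicity was read with CellTox Green (RFU, Ex 485/Em 520) at 24, 48 and 72 h and normalised to the 0.1% DMSO vehicle. Normalised RFU >= 2 was taken as a successful, cell-killing treatment.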

Which results are given for CC[C@H](C)[C@@H]([C@@H](CC(=O)N1CCC[C@H]1[C@H](OC)[C@@H](C)C(=O)N[C@H](C)[C@@H](O)c1ccccc1)OC)N(C)C(=O)[C@@H](NC(=O)[C@@H](NC)C(C)C)C(C)C [Monomethyl auristatin E]?
CellTox Green cytotoxicity fluorescence (0.01 µM, 24 h): 1.19; CellTox Green cytotoxicity fluorescence (0.01 µM, 48 h): 2.42 (active); CellTox Green cytotoxicity fluorescence (0.01 µM, 72 h): 2.81 (active); CellTox Green cytotoxicity fluorescence (0.1 µM, 24 h): 1.3; CellTox Green cytotoxicity fluorescence (0.1 µM, 48 h): 2.48 (active); CellTox Green cytotoxicity fluorescence (0.1 µM, 72 h): 2.73 (active); CellTox Green cytotoxicity fluorescence (1 µM, 24 h): 1.58; CellTox Green cytotoxicity fluorescence (1 µM, 48 h): 2.5 (active); CellTox Green cytotoxicity fluorescence (1 µM, 72 h): 2.74 (active)

From the supplement of paper PMC7595190
